Measurements as given in PubChem BioAssay (NCATS).
Several values for one entry are separate records, joined by “and”; a condition that tells them apart may be missing. Equal entries are not always repeated. Results filed as inconclusive are left out. Activity calls are given as the source filed them. Calls follow the shape of the dose curve; as a rule, active = well fitted curve in the direction sought with a large enough effect; inconclusive = small, poorly fitted or top-dose-only effect, or another doubt; inactive = no such curve, though single readings can be large; an effect the other way counts as inactive or inconclusive.

Assays:
[1] = Primary qHTS for inhibitors of nuclear receptor binding SET domain protein 2 (NSD2) in an isogenic RCH-ACV NSD2 p.E1099K mutant (9B) (AID 1645876); details: RCH-ACV NSD2 E1099K (9B) viability, CellTiter-Glo, 72 h; series mostly up to 44.9 µM
[2] = Primary qHTS for inhibitors of nuclear receptor binding SET domain protein 2 (NSD2) in an RCH-ACV wild type WT cells (2C) (AID 1645877); details: RCH-ACV (leukaemia line) NSD2 WT (2C) viability, CellTiter-Glo, 72 h; series mostly up to 44.9 µM
Also: nearly all actives have a fitted effect of over 70% in size.
Potency is read from the fitted curve at half-maximal effect.

## CNC1CCC(N(Cc2cccc(-c3ccncc3)c2)C(=O)c2sc3c(F)ccc(F)c3c2Cl)CC1 (stereo not given)
[1]
  Potency: 8.33 µM (active) and 8.17 µM (active)
[2]
  Potency: 7.42 µM (active) and 8.17 µM (active)

## NC(=O)c1ccc2nc(-c3ccc(Oc4ccc(Cl)cc4)cc3)[nH]c2c1
[1]
  Potency: 14.5 µM (active) and 23.1 µM (active)
[2]
  Potency: 16.6 µM (active) and 16.4 µM (active)

## C=C1C(=O)[C@@]23C(CC[C@@H]1[C@H]2O)[C@@]12CO[C@]3(O)[C@@H](O)[C@@H]1C(C)(C)CC[C@@H]2O (stereo not given in full)
[1]
  Potency: 2.35 µM (active)
[2]
  Potency: 1.48 µM (active)

## Cc1nc(N)sc1-c1ccnc(Nc2ccc(N3CCOCC3)cc2)n1
[1]
  Potency: 409 nM (active) and 590 nM (active)
[2]
  Potency: 459 nM (active) and 468 nM (active)

## O=c1[nH]cnc2c1ncn2[C@H]1CC[C@@H](CO)O1
[1]
  Potency: inactive
[2]
  Potency: inactive

## CNC(=O)c1ccc2cc(C3(O)CCn4cncc43)ccc2c1 (stereo not given)
[1]
  Potency: inactive
[2]
  Potency: inactive

## O=C1C(Cl)=C(NCCN2CCOCC2)C(=O)c2ncccc21
[1]
  Potency: 7.42 µM (active)
[2]
  Potency: 3.32 µM (active)

## CO[C@@H](C(=O)N1Cc2[nH]nc(NC(=O)c3ccc(N4CCN(C)CC4)cc3)c2C1)c1ccccc1
[1]
  Potency: 73.1 nM (active) and 118 nM (active)
[2]
  Potency: 58 nM (active) and 52.5 nM (active)

## Cc1ccc(F)c(NC(=O)Nc2ccc(-c3cccc4[nH]nc(N)c34)cc2)c1
[1]
  Potency: 10.5 µM (active)
[2]
  Potency: 8.33 µM (active)

## CC(C)n1nc(-c2ccc3oc(N)nc3c2)c2c(N)ncnc21
[1]
  Potency: 36.5 nM (active) and 29.5 nM (active)
[2]
  Potency: 36.5 nM (active) and 33.2 nM (active)
